DYRK1A inh: Dyrk1A (rat) kinase inhibition; inhibition, % at 12.5 µM; 310,000 compounds, 0.43% hits; AID 504441; ADP-Glo luminescence, NFATc1 peptide; Q63470; in the data active means inhibition above about 50%;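 further: plate controls were vehicle with enzyme for no effect and no enzyme for full effect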
aDG glyco up: increases alpha dystroglycan glycosylation; Pro5-aDG cells, alpha-DG glycosylation AlphaScreen (IIH6); 0% Pro5, 100% B10-LARGE cell signal; activation, % at 10 µM; 360,000 compounds, 0.22% hits; AID 624168;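 active means activation of at least 8% versus controls, or a plate z-score of at least 8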;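 further: Pro5 are CHO cells carrying HIG-tagged alpha-DG that lacks glycosylation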
HSF1 activator: increases HSF-1 driven luciferase reporter signal. NIH3T3-HGL HSF-1 luciferase reporter, MG132, 8 h; 100% = twice DMSO control signal. activation, % at 9 µM. 300,000 compounds, 1.7% hits;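 active means mean replicate activation of at least 50% with a set share of replicates each reaching 50%; inconclusive means only one of those two conditions met; inactive means mean below 50% and too few replicates reaching it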;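 further: 0% = median of the neutral control wells and 100% = twice that signal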
GC-A act: GC-A (human) enzyme activation | AID 1671463 | activation, % at 10 µM | 370,000 compounds, 0.14% hits | P16066 | HEK293 GC-A cells, cGMP TR-FRET, EC30 ANP; 0% at EC30 ANP, 100% saturating ANP; in the data active means activation above about 40%
Target sequence (P16066 whole entry, looked up): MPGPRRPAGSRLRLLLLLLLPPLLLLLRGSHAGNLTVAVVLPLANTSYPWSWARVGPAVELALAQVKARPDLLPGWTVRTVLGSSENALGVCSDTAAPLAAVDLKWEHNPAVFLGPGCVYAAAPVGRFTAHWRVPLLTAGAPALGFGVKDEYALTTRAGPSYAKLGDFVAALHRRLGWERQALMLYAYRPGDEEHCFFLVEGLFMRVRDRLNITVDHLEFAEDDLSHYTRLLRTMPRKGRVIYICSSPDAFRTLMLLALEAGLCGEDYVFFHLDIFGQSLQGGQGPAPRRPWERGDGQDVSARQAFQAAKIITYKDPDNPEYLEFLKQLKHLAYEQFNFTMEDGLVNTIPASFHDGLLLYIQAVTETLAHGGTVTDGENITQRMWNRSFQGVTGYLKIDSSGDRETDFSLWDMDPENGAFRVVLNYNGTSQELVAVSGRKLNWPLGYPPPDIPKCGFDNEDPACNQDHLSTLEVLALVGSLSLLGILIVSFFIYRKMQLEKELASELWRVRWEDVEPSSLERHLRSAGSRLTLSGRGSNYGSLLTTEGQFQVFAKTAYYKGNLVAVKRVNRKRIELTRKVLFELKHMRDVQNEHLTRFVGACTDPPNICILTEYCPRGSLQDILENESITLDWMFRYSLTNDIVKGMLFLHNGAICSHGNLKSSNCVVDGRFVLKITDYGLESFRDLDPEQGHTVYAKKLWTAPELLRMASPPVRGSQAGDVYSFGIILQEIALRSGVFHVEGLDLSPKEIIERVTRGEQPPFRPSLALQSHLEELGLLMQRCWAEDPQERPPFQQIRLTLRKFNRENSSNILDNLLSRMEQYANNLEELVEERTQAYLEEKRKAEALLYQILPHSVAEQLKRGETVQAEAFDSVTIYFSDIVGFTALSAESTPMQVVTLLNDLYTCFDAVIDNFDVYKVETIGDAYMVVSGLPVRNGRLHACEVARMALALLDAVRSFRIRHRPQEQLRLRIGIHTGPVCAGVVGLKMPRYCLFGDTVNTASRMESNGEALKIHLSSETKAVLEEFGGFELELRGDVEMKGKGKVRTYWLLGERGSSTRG
NPR2 activator: GC-B (human) receptor activation; 370,000 compounds, 0.11% hits; activation, % at 10 µM; P20594; HEK293-GC-B cells, CNP EC30, cGMP TR-FRET; 0% at EC30 CNP, 100% saturating CNP;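 active means activation at 10 µM reaching about 35% in either raw or pattern-adjusted values, limit read from the data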
HSF1 inhib: HSF1 inhibition. activity change, negative = inhibition, % at 7.5 µM (by protocol). 300,000 compounds, 0.77% hits. NIH3T3-HGL HSE-luciferase, MG132-induced, luminescence 8 h; stronger effect = lower value. AID 2098;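 active means more than half of replicate wells show activity change below -50%, luminescence cut by over half; inconclusive means some wells, but at most half, below -50%; inactive means no replicate well below -50%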;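 further: luciferase reports HSF-1 transcriptional activity via heat shock element; 0% = median of DMSO wells and -100% = zero luminescence signal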
* hit, by the source's call; ? = inconclusive; . = not tested or not shown. An excerpt weighted towards active compounds, which were near 2.5% of everything screened.

SMILES	DYRK1A inh	aDG glyco up	HSF1 activator	GC-A act	NPR2 activator	HSF1 inhib
COc1cc(/C=C2/CCCC(C(=O)C(F)(F)F)=C2O)ccc1O	-4.0	-0.2	-15.9	-2.7	-4.9	-11.5
C(=N\Nc1ccc2ccccc2n1)/c1ccc2c(c1)OCCO2	12.1	0.2	-85.5	4.9	3.6	-80.4*
Cc1ccc(NC(=O)COC(=O)[C@H](C)N2C(=O)C3CC=CCC3C2=O)cc1S(=O)(=O)N(C)C (stereo partly specified)	.	-0.2	67.9*	0.9	3.9	18.5
O=C(Nc1ccc(S(=O)(=O)NC2=NCCCCC2)cc1)c1ccc([N+](=O)[O-])s1	30.4	8.4*	8.9	-5.5	0.1	17.4
CCOC(=O)c1c(NC(=O)COc2ccccc2C#N)sc2c1CC(C)(C)NC2(C)C	-4.5	-0.6	-49.9	3.1	10.3	-52.5*
CN(C)c1ccc(CNC(=O)c2ccc(CNc3c(N4CCCCC4)c(=O)c3=O)cc2)cc1	3.3	-0.1	60.5*	-3.7	4.9	29.6
CCSc1nnc(NC(=O)C(Cc2ccccc2)n2cccc2)s1 (stereo unspecified)	3.5	-0.1	-79.1	-1.1	-7.1	-74.8*
Cc1ccc(C(=O)O/N=C(\N)c2ccccn2)c(C)c1	46.6	0.6	-89.7	5.8	-4.5	-89.1*
COC(=O)c1cc(-c2cnc(OC)nc2OC)c(=O)n2c1CCC2	.	.	.	2.8	6.1	.
COc1cccc(N(CC(=O)NCCSCc2ccc(C)cc2)S(C)(=O)=O)c1	-4.9	0.0	9.9	-2.1	2.3	-3.8
CCc1nc(N2CCN(S(=O)(=O)c3ccc(Br)cc3)CC2)c2c(C)c(C)sc2n1	-3.7	-0.1	76.7*	-2.3	-6.0	42.3
CN1CCN(c2ccc(NC(=O)N3CCc4ccccc43)cc2)CC1	3.7	0.1	-86.0	-6.7	-4.9	-85.2*
CCCCNC(=O)c1onc(CSc2ccccc2)c1C(=O)O	-16.3	-0.2	5.9	-0.8	3.0	-5.9
Cn1nc([N+](=O)[O-])c(C(C#N)c2ccccn2)c(Cl)c1=O (stereo unspecified)	-2.8	0.8	34.9	4.1	1.8	25.5
Nc1c(C(=O)c2ccc(Cl)cc2)sc2nc3c(cc12)CCC3	-3.0	0.0	51.5*	-14.9	-3.1	27.0
COc1ccc2nc(Nc3ccccc3)sc2c1	20.9	-0.2	67.6*	5.0	-2.5	11.5
O=C(O)c1ccccc1C(=O)NNc1ccc(Cl)cc1Cl	-3.9	-0.3	-1.7	3.3	0.3	-1.5
CCNc1nc2c(c(=O)n(C)c(=O)n2C)n1Cc1ccc(Cl)cc1	4.0	0.7	16.5	27.7	26.6	4.6
Cc1sc(NC(=O)c2ccccc2F)c(CN2CCCCC2)c1C	-5.9	0.2	57.7*	-0.6	0.7	13.1
CCCCN(C(=O)/C=C/c1ccccc1)C1CCS(=O)(=O)C1 (stereo unspecified)	2.4	-0.1	6.4	1.0	-4.7	1.8
NCCN1C(=O)c2ccccc2C1(O)c1ccc(Cl)cc1 (stereo unspecified)	.	-0.5	.	-12.7	-16.0	.
COc1cc(/C=N/NC(=S)NC2CC3C=CC2C3)cc(OC)c1OC (stereo unspecified)	.	0.3	163.8*	2.9	5.8	123.4
COc1ccc(CCC(=O)Nc2ccc(C(=O)c3ccncc3)cc2)cc1	4.1	0.1	-4.5	-0.5	-5.7	-2.0
CC(Oc1ccccc1)C(=O)N=Nc1c(O)[nH]c2ccc(Br)cc12 (stereo unspecified)	0.7	-0.2	70.0*	-3.4	-2.6	24.8
Cc1ccc2c(C)c(C(=O)N3CCC(C(N)=O)(N4CCCCC4)CC3)oc2c1C	.	0.3	.	0.9	1.4	.
SMILES	DYRK1A inh	aDG glyco up	HSF1 activator	GC-A act	NPR2 activator	HSF1 inhib
CCOC(=O)Cc1csc(NC(=O)c2sc3nc4ccc(CC)cc4cc3c2N)n1	5.7	0.1	-64.2	10.2	7.8	-53.7*
CCN(CC)Cc1oc(CO)cc(=O)c1O	7.5	0.0	-3.0	3.3	1.2	-5.7
CCOc1ccc(NCc2nnc(SCC(=O)Nc3nc(-c4ccccc4)cs3)n2-c2ccccc2)cc1	-0.5	0.3	-68.3	1.4	2.4	-67.4*
COc1ccc(-c2nnc(Nc3nc4c(OC)cccc4s3)o2)c(OC)c1	1.1	0.1	60.2*	-2.4	-5.2	46.1
COc1ccc(OC)c(NC(=O)CN2CCC(C(=O)c3ccc(C)cc3)CC2)c1	-4.3	0.9	-15.2	-3.9	-3.7	-5.9
Cc1cccc(C)c1NC(=O)C(CCc1ccccc1)N1CCN(C)CC1 (stereo unspecified)	.	-0.1	.	3.0	1.9	.
Cc1cccc(-c2cccc(NC(=O)C3CCCN(C(=O)c4ocnc4C)C3)c2)c1 (stereo unspecified)	-2.6	0.1	41.4	1.9	3.6	15.7
c1ccc2c(c1)CC/C2=N/Nc1nc2ccccc2[nH]1	1.6	0.2	51.2*	-2.0	-2.2	13.2
COc1ccc(CNC(=O)c2sc(=S)n(-c3ccccc3)c2N)cc1	5.0	0.0	-72.6	-3.9	-7.7	-67.4*
Cc1ccc(SC[C@H](CC(C)C)N2CCN(C)CCC2=O)cc1	0.6	0.0	-3.9	0.9	-2.3	1.3
CS(=O)(=O)N1CC2CCCN2c2ccc(C(F)(F)F)cc21 (stereo unspecified)	3.9	-0.1	6.2	-2.5	2.7	-0.1
COc1cccc(NS(=O)(=O)c2ccc3c(c2)NC(=O)C(C)S3)c1 (stereo unspecified)	4.0	0.4	2.6	-3.8	4.4	-0.9
CCOC(=O)c1c(C)[nH]c(C)c1S(=O)(=O)N1CCC(c2ccccc2)C1 (stereo unspecified)	0.0	0.0	22.8	-11.3	-5.2	12.4
Cc1noc2ncnc(Oc3ccc(Cl)cc3Cl)c12	-6.5	0.1	-1.8	0.1	-1.2	-2.4
O=C1C=CC(=O)N1Cc1ccncc1	7.2	-0.2	.	0.7	-0.4	.
O=C(Cc1ccccc1[N+](=O)[O-])NCc1ccc(Cl)cc1Cl	-5.7	0.2	80.7*	1.3	0.7	39.4
CC(=O)N[C@@H](Cc1c[nH]c2ccccc12)C(=O)NCCc1ccc(S(N)(=O)=O)cc1	0.8	0.1	-19.2	0.3	4.1	-6.3
Cc1ccc(/C=N/NC(=O)c2nnn(-c3nonc3N)c2CN(C)C2CCCCC2)cc1	0.7	-0.5	-94.3	-4.4	5.5	-92.4*
Cc1ccsc1/C=N/Nc1nc2ccccc2s1	9.0	-0.3	66.1*	11.1	-2.6	36.4
Cc1c(NC(=O)N2CCCCCC2)c(=O)n(-c2ccccc2)n1C	-3.1	-0.3	-1.1	2.5	3.7	-7.2
Cc1ccc(C(=O)NCCc2nnc3ccc(N4CCCC4)nn23)cc1	3.0	-0.1	3.8	0.5	-4.1	-2.5

Assay outcomes from PubChem.
